According to the supplement of paper PMC11732987, “Enantioselective OTUD7B fragment discovery through chemoproteomics screening and high-throughput optimisation” (Communications Chemistry, 2025):

Legend:
Experiment in all cases: log2 ratio of Biotin-Ahx-Ub-VS probe labelling (fragment/DMSO); higher = less target engagement (more negative = stronger competition), active = hit call of the paper (q ≤ 0.05, log2 ratio ≤ -1)
Settings in all cases: compound concentration: 200 uM; treatment time: 3 h
USP34 = USP34 (UniProt Q70CQ2)
Chain of USP34 (Q70CQ2 whole entry, the tested form may be a part): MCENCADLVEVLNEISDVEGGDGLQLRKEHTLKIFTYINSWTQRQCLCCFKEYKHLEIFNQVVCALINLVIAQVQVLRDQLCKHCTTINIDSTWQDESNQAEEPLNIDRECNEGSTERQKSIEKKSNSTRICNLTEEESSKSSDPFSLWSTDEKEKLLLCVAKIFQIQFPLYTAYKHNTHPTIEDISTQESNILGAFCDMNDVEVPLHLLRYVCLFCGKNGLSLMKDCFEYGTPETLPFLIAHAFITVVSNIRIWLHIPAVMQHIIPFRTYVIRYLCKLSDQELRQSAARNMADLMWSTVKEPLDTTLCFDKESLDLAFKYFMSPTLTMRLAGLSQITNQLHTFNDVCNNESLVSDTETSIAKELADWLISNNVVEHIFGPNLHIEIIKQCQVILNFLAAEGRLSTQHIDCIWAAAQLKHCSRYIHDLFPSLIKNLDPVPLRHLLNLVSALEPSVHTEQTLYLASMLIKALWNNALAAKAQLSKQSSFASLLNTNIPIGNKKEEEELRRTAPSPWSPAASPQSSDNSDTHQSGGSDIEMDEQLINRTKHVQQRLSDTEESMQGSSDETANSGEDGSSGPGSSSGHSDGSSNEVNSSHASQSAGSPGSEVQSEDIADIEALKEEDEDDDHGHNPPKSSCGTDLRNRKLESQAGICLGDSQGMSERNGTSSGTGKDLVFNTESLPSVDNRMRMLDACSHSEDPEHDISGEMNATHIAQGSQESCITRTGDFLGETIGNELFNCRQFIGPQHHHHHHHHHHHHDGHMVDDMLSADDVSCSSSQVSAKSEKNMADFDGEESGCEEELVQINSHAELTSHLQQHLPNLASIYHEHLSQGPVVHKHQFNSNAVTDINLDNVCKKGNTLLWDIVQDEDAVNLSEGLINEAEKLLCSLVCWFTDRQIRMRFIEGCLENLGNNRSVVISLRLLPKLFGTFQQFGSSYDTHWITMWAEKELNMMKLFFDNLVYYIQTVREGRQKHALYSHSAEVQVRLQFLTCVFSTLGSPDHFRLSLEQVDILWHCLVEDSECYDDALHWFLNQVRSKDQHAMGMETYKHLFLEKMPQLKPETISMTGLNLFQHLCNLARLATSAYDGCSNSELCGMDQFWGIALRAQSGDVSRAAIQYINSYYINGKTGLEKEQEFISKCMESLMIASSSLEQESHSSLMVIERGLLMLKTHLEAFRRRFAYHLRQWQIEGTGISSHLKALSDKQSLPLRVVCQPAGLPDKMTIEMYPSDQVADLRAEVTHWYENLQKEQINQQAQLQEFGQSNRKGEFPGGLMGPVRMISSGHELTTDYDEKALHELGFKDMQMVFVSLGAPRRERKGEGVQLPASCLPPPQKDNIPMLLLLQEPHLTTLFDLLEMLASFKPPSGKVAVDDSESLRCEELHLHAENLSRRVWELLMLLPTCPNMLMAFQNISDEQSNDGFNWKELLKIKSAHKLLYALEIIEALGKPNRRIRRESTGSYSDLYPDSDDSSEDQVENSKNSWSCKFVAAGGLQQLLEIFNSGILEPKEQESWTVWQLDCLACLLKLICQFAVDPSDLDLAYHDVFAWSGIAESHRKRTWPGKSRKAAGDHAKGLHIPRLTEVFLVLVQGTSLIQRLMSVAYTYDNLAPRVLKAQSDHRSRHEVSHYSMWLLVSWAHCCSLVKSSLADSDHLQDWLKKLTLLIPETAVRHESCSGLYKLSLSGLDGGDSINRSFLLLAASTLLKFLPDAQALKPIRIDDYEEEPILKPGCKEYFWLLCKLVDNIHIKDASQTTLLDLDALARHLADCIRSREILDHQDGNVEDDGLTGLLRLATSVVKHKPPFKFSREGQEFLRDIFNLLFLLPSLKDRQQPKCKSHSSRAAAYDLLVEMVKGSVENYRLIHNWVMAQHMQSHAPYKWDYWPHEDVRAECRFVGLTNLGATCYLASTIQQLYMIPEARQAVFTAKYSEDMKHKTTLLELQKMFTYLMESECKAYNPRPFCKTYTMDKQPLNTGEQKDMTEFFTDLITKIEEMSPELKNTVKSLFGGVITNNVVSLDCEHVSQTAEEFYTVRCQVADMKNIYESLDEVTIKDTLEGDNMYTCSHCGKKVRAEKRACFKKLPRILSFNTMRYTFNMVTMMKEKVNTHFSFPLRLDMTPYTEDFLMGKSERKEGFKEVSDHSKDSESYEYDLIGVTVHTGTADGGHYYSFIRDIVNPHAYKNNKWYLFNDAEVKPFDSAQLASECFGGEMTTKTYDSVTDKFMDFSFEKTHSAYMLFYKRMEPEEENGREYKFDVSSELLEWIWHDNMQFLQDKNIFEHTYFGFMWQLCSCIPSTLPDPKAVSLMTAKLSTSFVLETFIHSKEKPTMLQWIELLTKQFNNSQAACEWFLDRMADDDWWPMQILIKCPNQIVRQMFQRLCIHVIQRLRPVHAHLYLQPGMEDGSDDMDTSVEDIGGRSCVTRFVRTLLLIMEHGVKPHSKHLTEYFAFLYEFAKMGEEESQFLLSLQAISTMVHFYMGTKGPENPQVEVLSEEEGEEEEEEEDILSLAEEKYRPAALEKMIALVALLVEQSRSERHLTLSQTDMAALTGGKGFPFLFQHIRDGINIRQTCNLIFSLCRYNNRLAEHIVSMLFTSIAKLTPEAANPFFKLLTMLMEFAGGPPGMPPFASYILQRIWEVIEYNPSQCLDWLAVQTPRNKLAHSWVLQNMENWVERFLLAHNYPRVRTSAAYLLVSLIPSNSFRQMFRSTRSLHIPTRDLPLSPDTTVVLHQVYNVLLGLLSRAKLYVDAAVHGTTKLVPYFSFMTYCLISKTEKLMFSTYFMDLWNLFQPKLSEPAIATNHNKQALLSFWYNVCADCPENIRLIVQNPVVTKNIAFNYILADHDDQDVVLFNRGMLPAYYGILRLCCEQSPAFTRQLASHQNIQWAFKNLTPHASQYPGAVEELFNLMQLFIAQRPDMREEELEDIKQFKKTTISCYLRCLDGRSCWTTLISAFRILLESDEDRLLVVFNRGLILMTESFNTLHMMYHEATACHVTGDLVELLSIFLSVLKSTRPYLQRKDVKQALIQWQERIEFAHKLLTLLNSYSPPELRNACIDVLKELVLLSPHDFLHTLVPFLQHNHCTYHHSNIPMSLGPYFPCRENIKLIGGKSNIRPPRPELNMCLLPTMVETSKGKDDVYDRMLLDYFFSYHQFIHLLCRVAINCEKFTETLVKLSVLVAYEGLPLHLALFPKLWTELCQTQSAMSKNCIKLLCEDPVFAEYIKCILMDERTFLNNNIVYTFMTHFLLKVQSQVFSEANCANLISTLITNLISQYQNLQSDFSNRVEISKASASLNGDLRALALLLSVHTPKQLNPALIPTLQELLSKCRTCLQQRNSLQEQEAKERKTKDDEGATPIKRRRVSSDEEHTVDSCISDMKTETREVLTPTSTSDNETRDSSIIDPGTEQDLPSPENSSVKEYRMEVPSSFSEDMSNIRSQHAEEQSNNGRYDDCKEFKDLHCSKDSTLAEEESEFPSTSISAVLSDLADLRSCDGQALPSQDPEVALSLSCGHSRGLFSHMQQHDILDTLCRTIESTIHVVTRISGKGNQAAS
Procedure, shortened: (§1)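 Labelled DUBs from HEK293T lysate were NeutrAvidin-enriched, digested with LysC and trypsin, and run by diaPASEF LC-MS/MS. Before that, each 495 µg sample in Tris/CHAPS/IGEPAL buffer with protease inhibitors was treated in triplicate with fragment at 200 µM or vehicle for 3 h, then with Biotin-Ahx-Ub-VS at 0.5 µM final for 1 h. Values are average log2 ratios of fragment over vehicle by unpaired t-test, based on global-median-normalised Spectronaut label-free quantities from proteins with ≥2 unique peptides.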

USP36 = target: T1, USP36 (UniProt Q9P275)
T1 sequence (whole entry): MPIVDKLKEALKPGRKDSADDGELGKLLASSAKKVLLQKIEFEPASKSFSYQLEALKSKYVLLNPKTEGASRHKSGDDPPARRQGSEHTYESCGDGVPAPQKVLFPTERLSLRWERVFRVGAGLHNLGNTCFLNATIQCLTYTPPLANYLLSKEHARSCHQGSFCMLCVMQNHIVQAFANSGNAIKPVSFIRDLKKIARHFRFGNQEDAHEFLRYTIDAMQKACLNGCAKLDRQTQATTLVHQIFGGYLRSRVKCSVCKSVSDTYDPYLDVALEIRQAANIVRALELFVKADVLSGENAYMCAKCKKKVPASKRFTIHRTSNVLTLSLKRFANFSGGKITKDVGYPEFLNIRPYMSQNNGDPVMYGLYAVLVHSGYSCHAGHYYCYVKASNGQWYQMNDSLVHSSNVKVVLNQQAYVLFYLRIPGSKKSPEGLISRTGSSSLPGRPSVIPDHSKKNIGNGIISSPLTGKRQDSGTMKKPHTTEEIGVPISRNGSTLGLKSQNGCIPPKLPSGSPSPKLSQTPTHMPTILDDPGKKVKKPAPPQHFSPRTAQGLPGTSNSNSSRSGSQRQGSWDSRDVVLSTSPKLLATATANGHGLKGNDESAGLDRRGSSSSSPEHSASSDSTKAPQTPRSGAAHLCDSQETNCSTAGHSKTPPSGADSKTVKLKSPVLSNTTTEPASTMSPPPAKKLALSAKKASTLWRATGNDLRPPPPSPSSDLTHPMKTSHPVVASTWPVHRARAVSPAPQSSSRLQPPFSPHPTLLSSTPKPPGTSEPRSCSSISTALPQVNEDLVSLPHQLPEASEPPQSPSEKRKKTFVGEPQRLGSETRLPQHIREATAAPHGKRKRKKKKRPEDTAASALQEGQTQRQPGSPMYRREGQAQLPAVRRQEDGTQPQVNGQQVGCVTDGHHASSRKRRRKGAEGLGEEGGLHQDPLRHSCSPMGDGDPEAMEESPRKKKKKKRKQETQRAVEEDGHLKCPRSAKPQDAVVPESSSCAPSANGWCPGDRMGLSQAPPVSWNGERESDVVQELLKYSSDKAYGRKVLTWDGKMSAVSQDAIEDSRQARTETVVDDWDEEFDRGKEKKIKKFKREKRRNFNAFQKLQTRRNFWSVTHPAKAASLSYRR
Procedure, shortened: as §1

USP38 = target: T2, USP38 (UniProt Q8NB14)
T2 sequence (whole entry): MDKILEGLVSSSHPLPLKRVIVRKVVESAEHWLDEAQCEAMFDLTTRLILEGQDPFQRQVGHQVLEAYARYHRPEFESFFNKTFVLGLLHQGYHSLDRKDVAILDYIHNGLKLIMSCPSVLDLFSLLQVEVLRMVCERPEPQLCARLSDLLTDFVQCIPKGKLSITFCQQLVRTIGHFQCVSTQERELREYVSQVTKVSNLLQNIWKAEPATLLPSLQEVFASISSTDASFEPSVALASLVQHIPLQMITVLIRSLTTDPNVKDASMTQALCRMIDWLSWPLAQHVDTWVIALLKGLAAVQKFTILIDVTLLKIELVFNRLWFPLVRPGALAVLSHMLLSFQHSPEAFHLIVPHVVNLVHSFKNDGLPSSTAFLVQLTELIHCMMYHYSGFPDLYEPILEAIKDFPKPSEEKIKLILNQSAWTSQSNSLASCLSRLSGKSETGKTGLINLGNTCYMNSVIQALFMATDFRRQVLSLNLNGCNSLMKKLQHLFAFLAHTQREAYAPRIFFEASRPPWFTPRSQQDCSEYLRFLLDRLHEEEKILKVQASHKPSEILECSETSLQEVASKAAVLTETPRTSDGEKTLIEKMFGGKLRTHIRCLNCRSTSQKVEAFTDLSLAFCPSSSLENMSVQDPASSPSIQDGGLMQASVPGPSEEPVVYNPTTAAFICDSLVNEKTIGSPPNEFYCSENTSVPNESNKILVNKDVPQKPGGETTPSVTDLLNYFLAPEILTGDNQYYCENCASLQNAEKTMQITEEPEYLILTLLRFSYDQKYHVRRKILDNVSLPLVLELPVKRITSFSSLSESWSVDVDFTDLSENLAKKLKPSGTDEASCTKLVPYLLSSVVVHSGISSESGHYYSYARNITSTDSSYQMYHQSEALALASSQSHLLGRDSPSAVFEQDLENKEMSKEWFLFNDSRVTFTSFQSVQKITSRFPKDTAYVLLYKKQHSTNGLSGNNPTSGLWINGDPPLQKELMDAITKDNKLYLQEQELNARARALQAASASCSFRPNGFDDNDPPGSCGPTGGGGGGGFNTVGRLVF
Procedure, shortened: as §1

USP39 = target: T3, USP39 (UniProt Q53GS9)
T3 sequence (whole entry): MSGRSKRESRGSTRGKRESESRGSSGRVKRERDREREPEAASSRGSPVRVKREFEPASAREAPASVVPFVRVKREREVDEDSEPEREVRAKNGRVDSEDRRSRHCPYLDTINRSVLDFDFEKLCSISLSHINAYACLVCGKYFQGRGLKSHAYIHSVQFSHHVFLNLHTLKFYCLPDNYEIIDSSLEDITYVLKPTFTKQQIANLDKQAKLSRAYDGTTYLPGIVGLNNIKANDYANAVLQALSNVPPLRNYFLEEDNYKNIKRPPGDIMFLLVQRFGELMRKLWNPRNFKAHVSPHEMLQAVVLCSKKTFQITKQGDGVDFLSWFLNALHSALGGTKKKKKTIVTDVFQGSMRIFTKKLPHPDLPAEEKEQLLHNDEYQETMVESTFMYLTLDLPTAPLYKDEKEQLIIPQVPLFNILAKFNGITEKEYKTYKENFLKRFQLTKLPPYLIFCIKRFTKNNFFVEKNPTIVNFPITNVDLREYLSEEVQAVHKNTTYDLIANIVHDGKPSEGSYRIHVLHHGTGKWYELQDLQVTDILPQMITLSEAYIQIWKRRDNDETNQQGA
Procedure, shortened: as §1

USP4 = target: T4, USP4 (UniProt Q13107)
T4 sequence (whole entry): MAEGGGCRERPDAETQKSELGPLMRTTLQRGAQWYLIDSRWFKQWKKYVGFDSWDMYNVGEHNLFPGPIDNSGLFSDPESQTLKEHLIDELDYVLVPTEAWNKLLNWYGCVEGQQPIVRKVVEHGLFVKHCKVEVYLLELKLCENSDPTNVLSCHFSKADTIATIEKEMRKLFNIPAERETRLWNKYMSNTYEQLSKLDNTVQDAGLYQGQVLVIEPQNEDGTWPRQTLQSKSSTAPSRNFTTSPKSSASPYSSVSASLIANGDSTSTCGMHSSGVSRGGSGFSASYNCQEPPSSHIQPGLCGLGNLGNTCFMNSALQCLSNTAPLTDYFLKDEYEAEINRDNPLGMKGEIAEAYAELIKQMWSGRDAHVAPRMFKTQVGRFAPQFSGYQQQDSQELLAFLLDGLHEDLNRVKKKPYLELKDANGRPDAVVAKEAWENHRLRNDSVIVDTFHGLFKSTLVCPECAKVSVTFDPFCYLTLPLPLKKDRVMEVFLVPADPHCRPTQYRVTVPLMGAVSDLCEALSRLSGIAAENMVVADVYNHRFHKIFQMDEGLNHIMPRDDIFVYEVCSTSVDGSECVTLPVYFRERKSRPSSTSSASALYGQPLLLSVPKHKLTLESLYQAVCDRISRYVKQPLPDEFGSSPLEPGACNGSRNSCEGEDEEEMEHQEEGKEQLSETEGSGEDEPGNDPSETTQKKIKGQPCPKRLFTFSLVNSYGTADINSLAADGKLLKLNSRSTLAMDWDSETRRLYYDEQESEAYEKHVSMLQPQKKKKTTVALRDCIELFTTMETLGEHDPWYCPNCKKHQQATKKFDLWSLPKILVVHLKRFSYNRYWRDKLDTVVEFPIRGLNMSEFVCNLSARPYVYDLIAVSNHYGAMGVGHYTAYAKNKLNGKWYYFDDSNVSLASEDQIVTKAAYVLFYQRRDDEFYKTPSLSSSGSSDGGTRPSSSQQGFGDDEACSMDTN
Procedure, shortened: as §1

Measured: log2 ratio of Biotin-Ahx-Ub-VS probe labelling

O=C(CCl)NCC1(c2ccccc2)CC1
inactive: USP34 -0.227 | USP36 -0.0695 | USP38 0.127 | USP39 -0.168 | USP4 -0.0752
